# BAZ2B block – inhibitors of human BAZ2B bromodomain; Q9UIF8; AlphaScreen BAZ2B-H3K14Ac peptide displacement; Potency, µM (top dose mostly 114 µM), without a hit: at the highest dose activity change, negative = inhibition, hits mostly inhibitors; 360,000 tested, 4.4% active; AID 504333; also: potency is read from the fitted curve at half-maximal effect; % is scaled to controls: 0 for no effect and ±100 for the full control effect; nearly all actives have a fitted effect of over 60% in size
#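 AlphaScreen luminescence quantifies BAZ2B engagement of H3K14Ac peptide; the protein and biotinylated peptide are both at 50 nM final, buffer PBS pH 7.4 with 0.01% Tween-20, all steps at room temperature.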
# HP1b binding inh – inhibitors of HP1-beta chromodomain binding to methylated histone tails; P83916; AlphaScreen HP1-beta / biotin-H3K9me3 peptide binding; Potency, µM (top dose mostly 114 µM), inactives show at the highest dose activity change, negative = inhibition, actives largely listed as inhibitors; 390,000 tested, 0.56% active; also: potency is read from the fitted curve at half-maximal effect; nearly all actives have a fitted effect of over 70% in size
# Target sequence (P83916 whole entry, looked up): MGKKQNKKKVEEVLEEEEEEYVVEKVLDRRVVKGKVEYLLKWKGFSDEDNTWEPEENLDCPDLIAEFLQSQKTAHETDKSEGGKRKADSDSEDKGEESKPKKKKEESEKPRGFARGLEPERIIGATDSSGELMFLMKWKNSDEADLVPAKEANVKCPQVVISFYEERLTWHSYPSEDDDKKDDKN
#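 AlphaScreen: HP1-beta (50 nM) preformed 30 min with biotin-H3(1-18)K9me3 peptide (50 nM) in PBS pH 7.4, 0.01% Tween-20. Compound added for 30 min at RT, then streptavidin donor/nickel chelate acceptor beads (10 ug/mL) for 30 min.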
# L3MBTL1 inh – blocks human L3MBTL1; Q9Y468; AlphaScreen L3MBTL1–H3K9me1 peptide binding; Potency, µM (top dose mostly 57.1 µM), without a hit: at the highest dose activity, negative = inhibition, hits mostly inhibitors; 230,000 tested, 0.66% active; AID 485360; also: potency is read from the fitted curve at half-maximal effect; % is scaled to controls: 0 for no effect and ±100 for the full control effect; nearly all actives have a fitted effect of over 60% in size
#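 L3MBTL1 50 nM + b-AHA-H3(1-15)K9me1 75 nM, 30 min RT; compound added, 30 min RT; streptavidin donor/Ni-chelate acceptor beads 10 ug/mL each final, 30 min RT dark; AlphaScreen read.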
# PI5P4Ka inh – inhibitors of human PI5P4K alpha; P48426; PI5P4Kalpha enzyme, ADP-Glo luminescence, 60 min; stronger effect = lower value; max response, %; 330,000 tested, 1.2% active; active = max response of -50% or lower; inconclusive = between -30% and -50%; inactive = -30% or higher; also: value at the top dose of about 77 µM; % is scaled to controls: 0 for no effect and ±100 for the full control effect
# Target sequence (P48426 whole entry, looked up): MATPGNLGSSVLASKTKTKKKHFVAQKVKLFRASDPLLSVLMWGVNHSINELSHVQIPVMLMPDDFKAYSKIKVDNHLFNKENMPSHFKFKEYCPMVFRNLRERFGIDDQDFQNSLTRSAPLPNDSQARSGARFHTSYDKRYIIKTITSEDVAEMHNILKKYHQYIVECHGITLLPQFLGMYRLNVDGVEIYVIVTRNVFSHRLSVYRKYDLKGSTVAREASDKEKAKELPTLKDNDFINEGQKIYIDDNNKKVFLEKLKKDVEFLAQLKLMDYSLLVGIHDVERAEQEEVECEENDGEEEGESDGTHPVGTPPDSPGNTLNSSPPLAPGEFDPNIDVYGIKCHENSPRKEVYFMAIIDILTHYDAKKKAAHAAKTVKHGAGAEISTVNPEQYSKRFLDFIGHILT
#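 PI5P4Kalpha ADP-Glo assay; 5 microM ATP final; 60 min RT reaction; HEPES pH 7.4/EGTA/CHAPS, 5% DMSO; controls lacking substrate or enzyme; luminescent end-point.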
# JMJD2A Tudor – inhibitors of human JMJD2A Tudor domain; Potency, µM (series often up to 114 µM), for inactives: top-dose activity change, negative = inhibition, most hits filed as inhibitors; O75164; AID 504339; 390,000 tested, 4.4% active; AlphaScreen JMJD2A-Tudor / H3K4me3 peptide binding; also: potency is read from the fitted curve at half-maximal effect; % is scaled to controls: 0 for no effect and ±100 for the full control effect; nearly all actives have a fitted effect of over 50% in size
# G9a block – inhibitors of human histone lysine methyltransferase G9a; Q96KQ7; G9a H3K9 monomethylation, AlphaScreen, 2 h; Potency, µM (top dose mostly 102 µM), for inactives: at the top dose activity, negative = inhibition, usual class: inhibitors; 350,000 tested, 8.8% active; also: potency is read from the fitted curve at half-maximal effect; % is scaled to controls: 0 for no effect and ±100 for the full control effect; nearly all actives have a fitted effect of over 75% in size
#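 Using a bead-based AlphaScreen, monomethylated H3K9 product from 2 h room-temperature reactions (G9a 20 nM, peptide 500 nM, SAM 20 uM) was detected with 0.5 ug/mL rabbit anti-H3K9me1 antibody.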
# * = called active by the depositor; ? = inconclusive; nt = no result given; [ ] = dose if it differs, or a comment. Rows were chosen to be rich in hits. Some 11% of all compounds tested hit in one or more screens of this group. Unless noted, calls follow the shape of the dose curve; as a rule, active = well fitted inhibition curve with a large enough effect; inconclusive = small, poorly fitted or top-dose-only effect; inactive = no such curve, though single readings can be large or run the other way.
SMILES,BAZ2B block,HP1b binding inh,L3MBTL1 inh,PI5P4Ka inh,JMJD2A Tudor,G9a block
O=C(CSc1ncnc2ccccc12)c1ccco1,-22%,?,nt,-21,?,13µM*
Cc1ccc(NC(=O)CN2CCN(C3CCCCC3)C(=O)C2=O)cc1,-4%,17%,nt,nt,-16%,23%[59 µM]
O=C(c1ccco1)[C@@H]1[C@@H]2C(=O)N(c3ccc(F)cc3)C(=O)[C@@H]2C2c3ccccc3C=CN21 (stereo partly specified),?,nt,0%,nt,nt,3.2µM*
O=C1C(=C2CCCCC2)SC(=S)N1Cc1ccco1,?,-23%,?,-27,56µM*,35µM*
Cc1ccc2c(C)c(C(=O)N3CCC(c4nc5ccccc5s4)CC3)oc2c1C,-28%,35%,nt,nt,-6%,-3%[59 µM]
O=C(O)c1ccccc1C(=O)N1CCN(Cc2ccc3c(c2)OCO3)CC1,-2%,18%,nt,7,-10%,4%
Cc1ccc(CNC(=O)CCn2cc(-c3ccc(C)cc3)nc2-c2ccncc2)cc1,?,-4%,-1%,13,-26%,45µM*
O=S(=O)(c1ccc(Br)cc1)N1CCCN(Cc2cccc(F)c2)CC1,13%,44%,13%,11,11%,?
Cc1c(S(=O)(=O)N2CCN(c3ccccc3)CC2)c(=O)n(C)c(=O)n1C,-19%,16%,nt,1,-7%,?
O=C(Nc1ccc(Cl)c(-c2nc3ccccc3o2)c1)c1cccc2c(Cl)cccc12,-13%,25%,nt,nt,10%,-5%[59 µM]
CCOc1ccccc1NC(=O)N1CCc2cc(S(=O)(=O)N3CCC(C)CC3)ccc21,-2%,22%,nt,nt,-8%,-19%[59 µM]
CCOC(=O)c1c(-c2ccccc2)csc1NC(=O)c1cc(-c2ccc(Br)cc2)on1,-27%,?,nt,nt,-6%,6.3µM*
Cc1ccsc1/C=N/n1cnnc1,-3%,20%,0%,1,0%,20%[59 µM]
COc1ccccc1C(=O)NC1=NC(c2ccc(Br)cc2)CC(=O)N1 (stereo unspecified),-4%,14%,nt,nt,-17%,8%[59 µM]
COc1ccc(NC(=O)c2oc3ccccc3c2NC(=O)Cc2cccs2)cc1,-25%,24%,nt,nt,-11%,6%[59 µM]
C=CC(=O)Nc1cccc(N(C)c2ccnc(Nc3ccc(N4CCN(C)CC4)cc3)n2)c1,nt,50µM*,nt,-65*,14µM*,nt
Cc1ccc(C(=O)c2coc3cc([N+](=O)[O-])c(O)c([N+](=O)[O-])c23)cc1,45µM*,?,?,-82*,56µM*,8.9µM*
COc1ccc(CNCc2ccco2)cc1OCc1ccccc1,79µM*,?,-7%,nt,13µM*,13µM*
CCN(CC)CCN(C(=O)c1ccco1)c1nc2ccc(Br)cc2s1,-2%,36%,nt,nt,-9%,-6%[59 µM]
Cc1ccc(C(C)C)c(OCCN(C)C)c1,35µM*,?,nt,3,2.8µM*,3.5µM*
Cc1ccc(NC(=S)N(CCCN2CCCC2)Cc2cccn2Cc2ccc(Cl)cc2)cc1Cl,?,-5%,nt,15,?,32µM*
CCC(CO)Oc1cc(NCc2ccccc2F)c2ncn(C(C)C)c2c1 (stereo unspecified),?,-3%,-9%,-13,?,18%[2.33 µM]
Cc1cc(C(=O)Nc2ncn[nH]2)ccc1[N+](=O)[O-],50µM*,54%,-5%,0,-24%,-7%[59 µM]
CC(C)c1nc(N2CCN(C(=O)c3ccccc3)CC2)c(C#N)c2c1COC(C)(C)C2,-30%,13%,26%[11.4 µM],-1,-36%,?
CCCOc1ccc(N2C(=O)CC(N3CCN(c4ccccc4F)CC3)C2=O)cc1 (stereo unspecified),3%,12%,2%,nt,-5%,20%[59 µM]
SMILES,BAZ2B block,HP1b binding inh,L3MBTL1 inh,PI5P4Ka inh,JMJD2A Tudor,G9a block
COc1ccc(N2CC(C(=O)Nc3ccc(NC(C)=O)cc3)CC2=O)cc1 (stereo unspecified),5%,27%,nt,nt,-19%,23%[59 µM]
Cc1ccc(SC(CC(=O)c2ccc(F)cc2)C(=O)O)cc1 (stereo unspecified),49%,51%,nt,9,-5%,?
Cc1ccc(-n2nc(C)c3nc(CCC(=O)Nc4ccc(F)cc4)c(=O)n(C)c32)cc1,-1%,41%,nt,nt,-10%,27%[59 µM]
COc1ccc(Cl)cc1NC(=O)CSc1nc(-c2ccccc2)cc(=O)[nH]1,-1%,21%,-4%,0,-18%,-4%
Clc1ccc(-n2nnnc2-c2ccccc2)cc1,1%,-15%,3%,nt,3%,45µM*
COC(=O)c1ccc(N2NC(=O)/C(=C/c3cc(OC)c(O)c(OC)c3)C2=O)cc1,45µM*,?,nt,-29,?,2.8µM*
N#CC1C(=O)NC(=O)C(C#N)C12CCCC2 (stereo unspecified),nt,nt,nt,-51*,nt,nt
CCCOc1ccc(/C=C/c2[nH]c(=O)[nH]c(=O)c2[N+](=O)[O-])cc1OCC,-1%,3%,nt,-20,?,-1%[12.7 µM]
COc1ccc(NC(=O)CSc2oc(-c3ccc(C)cc3)nc2S(=O)(=O)c2ccc(C)cc2)c(OC)c1,1%,?,nt,nt,56µM*,?
Cc1ccc(CNC(=O)CN2C(=O)C3CCCCN3c3ccc(C(=O)N(C)C)cc32)cc1 (stereo unspecified),3%,25%[57 µM],nt,nt,1%,5%[59 µM]

# Screens (PubChem)
